Active and inactive are the calls of the source. How the source made its calls: active means hit-call score of the fitted dose curve at least 0.9, where 1 is the maximum; inactive means score below 0.9.
Experiments:
Conditions in all cases: mRNA level, 48 h; actives raise or lower the signal
[1] = read-out: succinate dehydrogenase complex iron sulfur subunit B (SDHB), SDHB (gene 6390); assay: LTEA_HepaRG_SDHB: Life Technologies and Expression Analysis (LTEA) Assay for succinate dehydrogenase complex iron sulfur subunit B (SDHB) using HepaRG (AID 2283528)
Method in brief: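 HepaRG, 48 h exposure, 8-pt half-log series from 100 uM in 0.5% DMSO, duplicates. Readout: SDHB mRNA by Fluidigm qRT-PCR vs housekeeping genes; bidirectional fit relative to DMSO.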

[2] = read-out: Signal transducer and activator of transcription 3 (Homo sapiens) (UniProt P40763); assay: LTEA_HepaRG_STAT3: Life Technologies and Expression Analysis (LTEA) Assay for Signal transducer and activator of transcription (STAT3) using HepaRG (AID 2283529)
Method in brief: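 Differentiated human HepaRG cells in serum-free induction medium were exposed in duplicate for 48 h to eight half-log concentrations up to 100 uM in 0.5% DMSO. STAT3 mRNA was quantified by TaqMan qRT-PCR, normalized to ACTB, GAPDH and POLR2A, and fitted bidirectionally against DMSO.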

[3] = read-out: sulfotransferase 2A1 (SULT2A1), SULT2A1 (gene 6822); assay: LTEA_HepaRG_SULT2A1: Life Technologies and Expression Analysis (LTEA) Assay for sulfotransferase 2A1 (SULT2A1) using HepaRG (AID 2283531)
Method in brief: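 HepaRG, 48 h chemical exposure, 8-pt half-log curve from 100 uM in 0.5% DMSO, duplicates. Readout: TaqMan qRT-PCR of SULT2A1 mRNA, housekeeping-normalized. Bidirectional fit vs DMSO baseline.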

[4] = read-out: Transforming Growth Factor (TGFA), TGFA (gene 7039); assay: LTEA_HepaRG_TGFA: Life Technologies and Expression Analysis (LTEA) Assay for Transforming Growth Factor (TGFA) using HepaRG (AID 2283532)
Method in brief: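 Differentiated human HepaRG cells, plated 48 h then switched to serum-free induction medium, were exposed in duplicate for 48 h to 8-point half-log series from 100 uM in 0.5% DMSO. TGFA mRNA measured by qRT-PCR, normalized to ACTB/GAPDH/POLR2A, bidirectional fit versus DMSO.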

[5] = read-out: Transforming Growth Factor (TGFB1), TGFB1 (gene 7040); assay: LTEA_HepaRG_TGFB1: Life Technologies and Expression Analysis (LTEA) Assay for Transforming Growth Factor (TGFB1) Transporter using HepaRG (AID 2283533)
Method in brief: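 qRT-PCR readout of TGFB1 transcript in HepaRG lysates, normalized to three housekeeping genes; gain or loss of signal fitted relative to 0.5% DMSO vehicle. Exposure: 48 h, 8-point curve from 100 uM, duplicate wells.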

TIMP1, TIMP1 (gene 7076) = assay: LTEA_HepaRG_TIMP1: Life Technologies and Expression Analysis (LTEA) Assay for TIMP1 using HepaRG (AID 2283534)
Method in brief: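 HepaRG, 48 h exposure, 8-pt half-log series from 100 uM in 0.5% DMSO, duplicates; TIMP1 transcript by Fluidigm qRT-PCR, housekeeping-normalized; bidirectional curve fit vs DMSO baseline.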

[6] = read-out: Tumor necrosis factor receptor 1 (TNFRSF1A), TNFRSF1A (gene 7132); assay: LTEA_HepaRG_TNFRSF1A: Life Technologies and Expression Analysis (LTEA) Assay for Tumor necrosis factor receptor 1 (TNFRSF1A) using HepaRG (AID 2283535)
Method in brief: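 HepaRG, 48 h plating then 48 h chemical exposure, serum-free induction media; 8-pt CRC from 100 uM, half-log, 0.5% DMSO vehicle, duplicates. Readout: TaqMan qRT-PCR (Fluidigm), housekeeping-gene normalized; bidirectional fit vs DMSO.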

[7] = read-out: Thyroid Hormone Responsive (THRSP), THRSP (gene 7069); assay: LTEA_HepaRG_THRSP: Life Technologies and Expression Analysis (LTEA) Assay for Thyroid Hormone Responsive (THRSP) using HepaRG (AID 2283536)
Method in brief: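 Differentiated human HepaRG cells were exposed in duplicate for 48 h in serum-free induction medium to eight concentrations (top 100 uM, half-log steps, 0.5% DMSO). Expression was quantified by TaqMan qRT-PCR, normalized to ACTB, GAPDH and POLR2A, with bidirectional fitting against DMSO.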

[8] = read-out: Cellular tumor antigen p53 (Homo sapiens) (UniProt P04637); assay: LTEA_HepaRG_TP53: Life Technologies and Expression Analysis (LTEA) Assay for Tumor Protein P53 (TP53) using HepaRG (AID 2283537)
Method in brief: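 HepaRG, 48 h exposure, top 100 uM, half-log 8-point, 0.5% DMSO vehicle, duplicates. Read: TP53 mRNA by TaqMan qRT-PCR, normalised to ACTB/GAPDH/POLR2A; bidirectional fit vs DMSO.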

[9] = read-out: solute carrier (SLCO1B1), SLCO1B1 (gene 10599); assay: LTEA_HepaRG_SLCO1B1: Life Technologies and Expression Analysis (LTEA) Assay for solute carrier (SLCO1B1) using HepaRG (AID 2283530)
Method in brief: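 SLCO1B1 transcript read by qRT-PCR (Fluidigm arrays), normalized to three housekeeping genes, after 48 h chemical exposure of HepaRG cells; bidirectional concentration-response fitting versus 0.5% DMSO baseline. Eight-point half-log series, maximum 100 uM.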

Measured: AC50

Sequence of Cellular tumor antigen p53 (Homo sapiens) (P04637 whole entry, looked up): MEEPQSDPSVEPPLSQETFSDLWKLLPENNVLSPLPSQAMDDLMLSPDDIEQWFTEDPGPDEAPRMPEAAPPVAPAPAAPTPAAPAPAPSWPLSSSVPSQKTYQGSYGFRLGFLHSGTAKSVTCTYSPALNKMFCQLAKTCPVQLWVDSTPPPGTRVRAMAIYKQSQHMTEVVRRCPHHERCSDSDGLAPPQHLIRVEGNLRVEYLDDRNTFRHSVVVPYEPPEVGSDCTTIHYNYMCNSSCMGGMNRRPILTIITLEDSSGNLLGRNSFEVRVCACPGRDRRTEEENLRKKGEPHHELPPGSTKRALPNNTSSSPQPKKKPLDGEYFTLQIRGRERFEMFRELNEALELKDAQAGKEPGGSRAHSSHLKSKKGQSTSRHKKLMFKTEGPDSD
Sequence of Signal transducer and activator of transcription 3 (Homo sapiens) (P40763 whole entry, looked up): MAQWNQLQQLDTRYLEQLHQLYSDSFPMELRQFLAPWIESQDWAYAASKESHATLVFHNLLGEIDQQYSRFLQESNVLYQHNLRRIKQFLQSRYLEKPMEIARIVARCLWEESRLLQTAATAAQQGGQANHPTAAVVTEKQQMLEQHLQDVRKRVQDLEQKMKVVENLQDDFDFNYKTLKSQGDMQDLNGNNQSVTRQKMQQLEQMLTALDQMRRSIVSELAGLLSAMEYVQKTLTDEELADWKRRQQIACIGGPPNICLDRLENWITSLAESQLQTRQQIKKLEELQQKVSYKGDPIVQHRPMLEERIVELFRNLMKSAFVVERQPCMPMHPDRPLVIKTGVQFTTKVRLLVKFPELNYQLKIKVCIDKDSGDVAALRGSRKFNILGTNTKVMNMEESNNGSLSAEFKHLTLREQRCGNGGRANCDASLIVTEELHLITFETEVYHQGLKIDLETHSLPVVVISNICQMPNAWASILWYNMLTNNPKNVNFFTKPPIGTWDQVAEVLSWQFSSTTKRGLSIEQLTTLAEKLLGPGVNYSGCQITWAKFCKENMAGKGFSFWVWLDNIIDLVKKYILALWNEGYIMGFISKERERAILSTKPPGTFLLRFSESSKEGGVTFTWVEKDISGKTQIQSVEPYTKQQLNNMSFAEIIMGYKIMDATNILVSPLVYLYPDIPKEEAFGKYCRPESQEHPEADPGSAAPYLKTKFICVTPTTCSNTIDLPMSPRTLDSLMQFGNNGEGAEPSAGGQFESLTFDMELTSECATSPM

COC(=O)c1ccc(O)cc1
inactive: [1] | [2] | [3] | [4] | [5] | TIMP1, TIMP1 (gene 7076) | [6] | [7] | [8]

Cc1ccc2ncccc2c1
inactive: [1] | [2] | [9] | [3] | [5] | TIMP1, TIMP1 (gene 7076) | [6] | [7] | [8]

CNC(=O)[C@H]1O[C@@H](n2cnc3c(NCc4cc(Cl)ccc4OCc4cc(C)no4)ncnc32)[C@H](O)[C@@H]1N
inactive: [1] | [2] | [9] | [3] | [5] | TIMP1, TIMP1 (gene 7076) | [6] | [7] | [8]

CCCCOC(=O)CCCCCCCCC(=O)OCCCC
inactive: [1] | [2] | [9] | [3] | [5] | TIMP1, TIMP1 (gene 7076) | [6] | [7] | [8]

CC1=C(/C=C/C(C)=C/C=C/C(C)=C/CO)C(C)(C)CCC1
active: [3] 52.2 µM
inactive: [1] | [2] | [9] | [5] | TIMP1, TIMP1 (gene 7076) | [6] | [7] | [8]

Clc1cc(Cl)c(Cl)cc1Cl
inactive: [1] | [2] | [3] | [4] | [5] | TIMP1, TIMP1 (gene 7076) | [6] | [7] | [8]

COc1ccc2c(c1)c(CC(=O)O)c(C)n2C(=O)c1ccc(Cl)cc1
inactive: [1] | [2] | [9] | [3] | [5] | TIMP1, TIMP1 (gene 7076) | [6] | [7] | [8]

CCCCCCOCCO
active: [2] 9.92 µM
inactive: [1] | [9] | [3] | [5] | TIMP1, TIMP1 (gene 7076) | [6] | [7] | [8]

COCCOC[C@H](CC1(C(=O)NC2CCC(C(=O)O)CC2)CCCC1)C(=O)Oc1ccc2c(c1)CCC2 (stereo partly drawn)
inactive: [1] | [2] | [9] | [3] | [5] | TIMP1, TIMP1 (gene 7076) | [6] | [7] | [8]

COc1ccc(C)cc1N
inactive: [1] | [2] | [3] | [4] | [5] | TIMP1, TIMP1 (gene 7076) | [6] | [7] | [8]

CC1(C)CC(N=C=O)CC(C)(CN=C=O)C1 (stereo not drawn)
inactive: [1] | [2] | [3] | [4] | [5] | TIMP1, TIMP1 (gene 7076) | [6] | [7] | [8]

NS(=O)(=O)c1cc2c(cc1Cl)NCNS2(=O)=O
inactive: [1] | [2] | [9] | [3] | [5] | TIMP1, TIMP1 (gene 7076) | [6] | [7] | [8]

CN1CCCC1=O
inactive: [1] | [2] | [9] | [3] | [5] | TIMP1, TIMP1 (gene 7076) | [6] | [7] | [8]

CCCCCCCCCCC
inactive: [1] | [2] | [3] | [4] | [5] | TIMP1, TIMP1 (gene 7076) | [6] | [7] | [8]

Cc1ccc(C(C)C)c(O)c1
inactive: [1] | [2] | [3] | [4] | [5] | TIMP1, TIMP1 (gene 7076) | [6] | [7] | [8]

CNCc1cc(F)ccc1Oc1ccc(Cl)c(Cl)c1
active: [9] 82.6 µM | [3] 84.2 µM
inactive: [1] | [2] | [5] | TIMP1, TIMP1 (gene 7076) | [6] | [7] | [8]

CN1CCN(Cc2cc(-c3ccc4[nH]c(=O)oc4c3)co2)[C@@H](c2ccc(F)cc2)C1
inactive: [1] | [2] | [3] | [4] | TIMP1, TIMP1 (gene 7076) | [6] | [7] | [8]
active: [5] 62 µM

CC(=O)Oc1ccccc1C(=O)O
inactive: [1] | [2] | [3] | [5] | TIMP1, TIMP1 (gene 7076) | [6] | [8]

CCCCCCCCCCCCCCCC
inactive: [1] | [2] | [3] | [5] | TIMP1, TIMP1 (gene 7076) | [6] | [7] | [8]

COc1cc(-c2nc(NC(=O)c3cc4cc(C)cc(C)c4n3CC(=O)O)sc2CCC2CCCCC2)c(OC)cc1Cl
active: [1] 13.4 µM | [2] 19.3 µM | [3] 6.35 µM | [4] 60.3 µM | [5] 12.1 µM | TIMP1, TIMP1 (gene 7076) 4.26 µM | [6] 6.91 µM | [7] 6.89 µM | [8] 24.6 µM

Cc1cccc([N+](=O)[O-])c1C
inactive: [1] | [2] | [3] | [5] | TIMP1, TIMP1 (gene 7076) | [6] | [7] | [8]

Cc1cc(=O)[nH]c(=S)[nH]1
inactive: [1] | [2] | [3] | [5] | TIMP1, TIMP1 (gene 7076) | [6] | [7] | [8]
